Vif-A3F inh – qHTS for Inhibitors of Vif-A3F Interactions: qHTS; HeLa A3F-eYFP + Vif (tagged APOBEC3F with the HIV-1 protein that degrades it), YFP fluorescence increase; Potency, µM (titrated, usually from 46.1 µM), without a hit: at the highest dose activity, negative = active; 0.2% of 390,000 active; further: potency means the concentration at half of the fitted maximal effect; % of control where 0% means no effect; nearly all actives have a fitted effect of over 65% in size
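Fluorescence increase (Ex 488/Em 500-530) after overnight compound treatment at 37 deg C flags inhibition of Vif-driven A3F-eYFP loss in stable HeLa A3F-eYFP/Vif cells seeded overnight beforehand.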
Vif-A3G inh – qHTS for Inhibitors of Vif-A3G Interactions: qHTS | Potency, µM (titrated, usually from 46.1 µM), inactives show top-dose activity, negative = active, most hits filed as inhibitors | 0.076% of 410,000 active | DNA dC->dU-editing enzyme APOBEC-3G (Homo sapiens), Q9HC16 | HeLa A3G-eYFP + Vif (tagged APOBEC3G with the HIV-1 protein that degrades it), YFP fluorescence, overnight; further: potency means the concentration at half of the fitted maximal effect; on the % scale 0 is the no-effect control and ±100 the full control effect; nearly all actives have a fitted effect of over 60% in size
Target sequence (Q9HC16 whole entry, looked up): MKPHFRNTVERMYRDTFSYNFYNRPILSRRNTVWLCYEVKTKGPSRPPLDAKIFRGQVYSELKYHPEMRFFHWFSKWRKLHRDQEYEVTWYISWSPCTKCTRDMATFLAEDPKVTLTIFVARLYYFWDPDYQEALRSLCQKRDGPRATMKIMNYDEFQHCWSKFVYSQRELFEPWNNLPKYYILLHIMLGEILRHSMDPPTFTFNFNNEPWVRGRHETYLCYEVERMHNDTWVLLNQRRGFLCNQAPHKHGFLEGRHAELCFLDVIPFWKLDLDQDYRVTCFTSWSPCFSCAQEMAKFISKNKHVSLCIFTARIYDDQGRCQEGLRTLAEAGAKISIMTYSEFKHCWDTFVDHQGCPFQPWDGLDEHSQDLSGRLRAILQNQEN
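HeLa cells stably expressing Vif and C-terminally eYFP-tagged A3G, seeded overnight at 37 deg C, then exposed to compound by pintool overnight at 37 deg C. Rise in yellow fluorescence (Ex 488/Em 500-530, Acumen) marks blocked Vif-driven A3G degradation.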
Giardia kill – Small Molecules that selectively kill Giardia lamblia: qHTS | Giardia lamblia trophozoite viability | activity change, % at 7.66 µM, hits read low | 0.15% of 340,000 active; in the data active means activity change below about -80%; inconclusive means between about -30% and that limit;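 further: parasites exposed to compound for two days anaerobically before the ATP read; on the % scale 0 is the no-effect control and ±100 the full control effect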
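Trophozoites 100 cells/well + cpd; 48 hrs, 37 deg C, anaerobic. ATPLite 1-Step added, 15-30 min RT, luminescence read (ATP-based viability).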
MCF10A rerep – A quantitative high throughput screen for small molecules that induce DNA re-replication in MCF 10a normal breast cells; MCF 10A DNA re-replication, Hoechst nuclear intensity, 48 h; Potency, µM (top dose mostly 46.1 µM), for the others: at the highest dose activity, positive = re-replication, most hits filed as activators; 2.9% of 350,000 active; AID 624296, 2012; further: potency means the concentration at half of the fitted maximal effect; % of control where 0% means no effect; nearly all actives have a fitted effect of over 50% in size
IL-1B inflam inh – qHTS for Inhibitors of Inflammasome Signaling: IL-1-beta AlphaLISA Primary Screen; activity change, % at 57.5 µM; AID 743279, 2014; THP-1 LPS/ATP IL-1B secretion, AlphaLISA, 16 h; stronger effect = lower value; 4.7% of 360,000 active; in the data active means activity change below about -50%; inconclusive means mostly about -30% to -49%; further: on the % scale 0 is the no-effect control and ±100 the full control effect
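THP-1 cells pretreated 1 hr with compounds (up to 57.5 uM final), then stimulated with LPS (250 ng/mL final) plus ATP (1.25 mM final); secreted IL-1B measured by AlphaLISA after 16 hr, decreased signal indicating inhibition.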
SW480 rerep – A quantitative high throughput screen for small molecules that induce DNA re-replication in SW480 colon adenocarcinoma cells; SW480 DNA re-replication, Hoechst DNA content imaging, 48 h; Potency, µM (series often up to 46.1 µM), for the others: top-dose re-replication activation, usual class: activators; 1.8% of 340,000 active; AID 624297, 2012; further: potency means the concentration at half of the fitted maximal effect; % of control where 0% means no effect; nearly all actives have a fitted effect of over 55% in size
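Cells (250 per well) received 23 nL compound or DMSO by pin tool and were kept 48 hr at 37 C, 5% CO2. Nuclei were then stained with Hoechst for 40 min and scanned for DNA content.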
Starred values were filed as active, the others as inactive; ? = inconclusive; / = no result shown. Compounds with a hit are over-represented: about 6.9% of the library has one in this group of screens. Unless noted, the call rests on the fitted dose curve; in most records, active means well fitted curve in the direction sought with a large enough effect; inconclusive means small, poorly fitted or top-dose-only effect, or another doubt; inactive means no such curve, though single readings can be large; an effect the other way counts as inactive or inconclusive.

SMILES	Vif-A3F inh	Vif-A3G inh	Giardia kill	MCF10A rerep	IL-1B inflam inh	SW480 rerep
CCCOc1ccc(Oc2nc(NCC(C)C)nc(N3CCOCC3)n2)nn1	-15%	-1%	/	/	/	/
COc1ccc(Nc2nc3ccccc3c3nnc(C)n23)cc1Cl	-8%	0%	/	/	/	/
O=C(NCCOc1cccc2cccnc12)c1cccs1	5%	-10%	-1	2%	-21	3%
CCCCCCSc1cc(-c2nc3cnccn3c2NCc2ccccc2)ccc1OC	-13%	-30%	2	?	0	?
OCC1(Cc2ccccc2)CCN(Cc2cnc(-c3cccc4ccccc34)nc2)CC1	0%	8%	13	?	-57*	-3%
CCOC(=O)c1ccc(NS(=O)(=O)c2cc(-c3onc(C)c3C)ccc2C)cc1	0%	-8%	/	/	/	/
COc1ccccc1NC(=S)NC(C)C(c1cccs1)N1CCOCC1 (stereo not given)	-3%	-11%	?	-2%	-10	2%
Cc1ccc2nc(-c3ccc(Cl)cc3)cc(C(=O)OCC(=O)c3ccccc3)c2c1	-2%	-1%	/	/	/	/
CN(C)CCOC(=O)CCCCCCCCC(=O)OCCN(C)C	7%	-2%	7	-1%	/	3.7µM*
CCC(=O)C1CCCN(C(=O)c2ccc3nc(-c4cccc(OC)c4)oc3c2)C1 (stereo not given)	1%	-9%	-2	?	-15	8%
Cc1ccc(CCSc2ccc(C(C)C)cc2)cn1	-15%	0%	10	?	-59*	7%
Cc1ccc(/C=C/C(=O)N2CCN(c3ncccn3)CC2)o1	-9%	-2%	7	?	-81*	?
CN(Cc1ccccc1)C(=O)C1CCC(CNS(=O)(=O)c2ccc3c(c2)CCCC(=O)N3)CC1 (stereo not given)	8%	6%	/	/	/	/
CCCCNC(=S)N(C)/N=C/c1ccc(OCC(=O)Nc2c(C)cc(C)cc2C)c(OC)c1	-14%	-9%	36	18µM*	-9	16µM*
Cc1ccc(OCCCSc2nc(-c3ccc(C(C)(C)C)cc3)nc3cc(=O)[nH]n23)cc1C	0%	-17%	/	/	/	/
NNC(=O)c1cc2c(s1)-c1cc(Cl)ccc1SC2	1%	-15%	1	21µM*	46	29µM*
O=C(NCc1ccccc1F)c1cccc(NC(=O)N2CCSc3ncccc32)c1	8%	-2%	/	/	/	/
COc1ccc(CN(C)CC(O)COC(c2ccc(OC)cc2)c2ccc(OC)cc2)cc1 (stereo not given)	1%	4%	-21	?	?	?
NS(=O)(=O)c1ccc(CCNC(=O)CSc2nc3ccccc3c(=O)n2CCC(=O)N2CCCCC2)cc1	5%	4%	-6	0.73µM*	-17	-35%
COc1ccc(/C=N/NC(=O)c2ccoc2C)cc1OC	-6%	1%	?	1%	5	-1%
Clc1ccc(CNC2CCN(Cc3ccccc3)CC2)cc1	-1%	0%	6	1%	-24	-2%
Nc1nc(-c2ccc(Br)s2)c(Br)s1	-4%	1%	-16	21µM*	0	15%
Cn1c(-c2ccc(F)cc2)cc2onc(-c3c(F)cccc3Cl)c2c1=O	4%	1%	-16	2.3µM*	-17	-2%
COc1ccc(-n2cc(CNCC3CCOCC3)c(-c3cccc(F)c3)n2)cc1	-13%	-8%	8	1%	-56*	?

From PubChem BioAssay
